Screens deposited in PubChem by Sanford-Burnham Center for Chemical Genomics.
PABP polyA inh – PABP poly(A) RNA binding inhibitors, primary screen, biochemical, fluorescence polarization, uHTS. AID 2014, 2009. inhibition, % at 35 µM. 290,000 compounds, 1% hits. Polyadenylate-binding protein 1 (Homo sapiens), P11940;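 further: calls also rest on retests at 20 µM and on dose response follow-up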
MLLE-PAM2 inh – inhibitors of PABP1 MLLE–PAM2 peptide binding, primary screen, biochemical, fluorescence polarization, FITC-PAM2, GST-MLLE | Polyadenylate-binding protein 1 (Homo sapiens), P11940 | inhibition, % at 20 µM | 360,000 compounds, 0.36% hits; in the data active means inhibition above about 35%, passing the limit was not always enough;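 further: plate controls were DMSO wells with GST-MLLE for no effect and wells lacking GST-MLLE protein for full effect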
NRP1-CendR mod – modulators of CendR peptide binding to NRP-1, primary screen, biochemical, fluorescence polarization, uHTS; Neuropilin-1 (Homo sapiens), O14786; FAM-RPARPAR peptide binding to NRP-1; inhibition, % at 25 µM; 360,000 compounds, 0.85% hits;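 active means inhibition or corrected inhibition above about 18%, plus a signal ratio from 0.5 to 1.5, limit read from the data, passing the limit was not always enough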
eIF4H inh – human eIF4H binding inhibitors, primary screen, translation initiation inhibitor project, biochemical, uHTS, fluorescence polarization | eIF4H fluorescence polarization binding assay | inhibition, % at 35 µM | 290,000 compounds, 0.94% hits | AID 2012, 2009;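 further: calls also rest on retests at 20 µM and on dose response follow-up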
The depositor's hits bear a star; ? = inconclusive; / = no result shown; + = active, no number. Hits are enriched below; roughly 2.1% of the tested compounds scored in any of these assays. Unless noted, how the calls were made is not given here.

SMILES	PABP polyA inh	MLLE-PAM2 inh	NRP1-CendR mod	eIF4H inh
COc1ccccc1NC(=O)Cc1nnc(SCC(=O)c2ccc(F)cc2)n1C	-15	-1	-1	-1
CC(O)Cn1ccccc1=N (stereo not drawn)	73*	1	3	83*
Cc1ccnc(NC(=O)CCC(=O)c2cccs2)c1	/	-18	3	/
CCOC(=O)N1CCN(C(=O)Nc2ccc3nccnc3c2)CC1	-2	-2	-5	4
NC(=O)NN=C1CCN2CCCc3cccc1c32	/	-4	-12	/
CC(C)c1ccc(C2NC(=S)NC3=C2C(=O)CCC3)cc1 (stereo not drawn)	50	-126	-9	+
COc1ccc(CCNC(=O)c2ccc(N(C)S(=O)(=O)c3ccc(C)cc3)cc2)cc1	17	-10	21*	-4
C[n+]1ccccc1/C=N/O	-3	2	2	0
C#CCSc1nc2sc3c(c2c(=O)n1C)CCC3	38*	-8	-3	63*
Cc1ccccc1Nc1nc(N)nc(COC(=O)CC2CC3CCC2C3)n1 (stereo not drawn)	-4	-5	27*	-12
CNC(=O)NC(=O)C(C)OC(=O)c1c(C)noc1C (stereo not drawn)	-12	0	43*	-7
CC1CN(S(=O)(=O)c2cc(C(=O)NC(C)c3cccnc3)ccc2Cl)CC(C)O1 (stereo not drawn)	/	6	20*	/
Cc1csc(SCC(=O)Nc2cccc(S(=O)(=O)N3CCCC3)c2)n1	-4	-5	26*	-1
NS(=O)(=O)c1ccc(CCNC(=O)c2cc(S(=O)(=O)N3CCCCC3)ccc2Cl)cc1	/	3	-9	/
CC(NC1=CC(=O)c2cccnc2C1=O)C(O)c1ccccc1 (stereo not drawn)	/	14	36*	/
CN(CCOC(=O)/C=C/c1ccco1)Cc1ccccc1	46*	10	-27	90*
CC(=NNC(=S)N1CCCCC1)c1cccc(C)n1	/	21	9	/
Cc1cc(C[n+]2cc(Br)ccc2N)c2ncccc2c1	2	1	2	1
O=S(=O)(NCc1ccccc1)c1ccc(-n2cccn2)cc1	-8	10	10	-21
CC(=O)Nc1ccc(NC(=S)NC(=O)c2ccc(-c3ccccc3)cc2)cc1	/	34	-1	/
CCCCCC(=O)N1C[C@@H](n2cc(COC(=O)c3ccccc3)nn2)[C@H](O)C[C@@H]1c1ccc(Cl)cc1	/	16	0	/
O=C(O)CC(C(=O)O)c1ccc(OCCCCOc2ccc(C(CC(=O)O)C(=O)O)cc2)cc1 (stereo not drawn)	68*	-7	-28	101*
CCOC(=O)c1cnc2ccc(C)cc2c1NCCO	1	5	27*	-9
c1cncc(-c2nnc(-c3cccnc3)nn2)c1	6	41*	5	-15
CCN(C(=O)COC(=O)c1cn(-c2ccccc2)nc1-c1ccccc1)C1CCS(=O)(=O)C1 (stereo not drawn)	20	14	6	-4
SMILES	PABP polyA inh	MLLE-PAM2 inh	NRP1-CendR mod	eIF4H inh
COCCNC(=O)C1(C)CCCN(CCSc2ccccc2)C1 (stereo not drawn)	/	7	11	/
Cc1ccc(Cl)cc1N1CCN(C(=O)CN(c2ccccc2)S(=O)(=O)N(C)C)CC1	-9	7	14	62*
CCN(Cc1ccncc1)Cc1ccc(Br)cc1	11	-1	9	14
O=c1oc2ccccc2c(Nc2cccc(O)c2)c1[N+](=O)[O-]	71*	0	-24	84*
Cn1c(CCNC(=O)OC(C)(C)C)n[nH]c1=S	5	22	-4	-10
O=C(Cn1cnc2c(nnn2-c2ccccc2)c1=O)N1CCOCC1	70*	-5	-1	+
COc1ccc(C(C)(O)c2nc(/C=C/c3ccccc3)cs2)cc1 (stereo not drawn)	/	1	16	/
Cc1ccc(C(=O)NC(=S)Nc2ccc(N3CCN(C(=O)c4ccco4)CC3)cc2)cc1	6	40*	5	-6
COc1ccc(-n2c(NC(=O)c3ccco3)c(C#N)c3nc4ccccc4nc32)cc1	-8	-55	-45	4
CC[n+]1c(/C=C/c2ccc(OC(C)=O)c(OC)c2)ccc2ccccc21	55	-135	10	4
COc1ccc(NC(=O)Cc2cccs2)c(OC)c1	4	-10	11	2
Cc1ccc(-c2ccc(/C=N/NC(=S)Nc3ccccc3)o2)cc1[N+](=O)[O-]	-3	38*	-5	5
CCOC(=O)C1CCN(C(=O)COC(=O)CSc2ccccc2C)CC1	/	1	8	/
Cc1nonc1OCCNCc1c(C(=O)N2CCCCCCC2)nc2ccc(Cl)cn12	9	0	-12	19
O=C(CNc1ccc2ccccc2c1)N/N=C/c1ccc([N+](=O)[O-])o1	-8	-3	-4	27
CCN(CC)C(=O)CSc1nnc(-c2c[nH]c3ccccc23)o1	2	0	31*	-2
Cc1c(C(=O)O)cccc1-c1ccc(/C=N/n2cnnc2)o1	43*	-22	-14	53*
CCN(CC)CCNC(=O)c1ccc(NC(=O)c2cccc(S(=O)(=O)N3c4ccccc4CC3C)c2)cc1 (stereo not drawn)	13	2	30*	0
CC(C(=O)Nc1nncs1)N1C(=O)C2C3C=CC(C3)C2C1=O (stereo not drawn)	+	3	1	?
CC(CCC(=O)NN)C1CCC2C3CCC4CC(O)CCC4(C)C3CCC12C (stereo not drawn)	/	-8	6	/
CC(C)(C)OC(=O)NCCc1n[nH]c(=S)o1	-9	-72	27*	5
Cc1ccc2[nH]c(CNC(=O)C3CCCCC3)cc2c1	-6	-10	-14	6
O=C(Nc1ccc(S(=O)(=O)Nc2nccs2)cc1)c1nn(-c2ccc(F)cc2)ccc1=O	48*	6	4	80*
Cc1cc(=O)[nH]c(Nc2ccc(Cl)cc2)n1	/	0	22*	/
Cc1ccc(CSCC(=O)N(CCC(C)C)c2c(N)n(Cc3ccccc3)c(=O)[nH]c2=O)cc1	/	11	-11	/
SMILES	PABP polyA inh	MLLE-PAM2 inh	NRP1-CendR mod	eIF4H inh
Nc1ccc(N2CCCCC2)c2nonc12	8	24	29*	2
CCCCN1Cc2c(nc3cc(-c4ccco4)[nH]n3c2=O)C1=O	84*	3	-8	88*
COc1ccc(NC(=O)c2ccco2)cn1	?	52*	26*	?
Cc1ccoc1C(=O)NCCNC(=O)c1occc1C	/	4	11	/
CCCCC1=CC2=CC(=O)C(C)(OC(=O)CC)C(=O)C2=CN1C1CCCCC1 (stereo not drawn)	33	-5	-13	17
CCCCNC(=O)COC(=O)c1c2c(nc3ccccc13)CCC2	18*	-17	-17	68*
